The record followed here is PubChem BioAssay (EPA / NIEHS).

Calls of active or inactive are those of the source. How the source made its calls: active means hit-call score of the fitted dose curve at least 0.9, where 1 is the maximum; inactive means score below 0.9.

Read-out in test [1]: Macrophage colony-stimulating factor (MCSF), CSF1 (gene 1435)
Kind of test: BSK_hDFCGF_MCSF: BioMAP Diversity Plus: hDFCGF Assay for Macrophage colony-stimulating factor (MCSF) Biomarker Activity (AID 2283060). The note with it: primary human foreskin fibroblasts; actives raise or lower the signal. Put shortly:
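M-CSF levels, determined by ELISA, are taken at 24 h after dosing human skin fibroblasts. Responses in either direction are fitted with DMSO serving as the baseline.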

Test [2] can be described thus: BSK_hDFCGF_SRB: Viability Assessment in the BioMAP Diversity Plus: hDFCGF Assay (AID 2283061).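 Further: cells exposed to compound for 24 h before the read.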 The settings on record: primary human foreskin fibroblasts. An outline of the steps:
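Cells were dosed with test chemical, cultured 24 h, fixed with 10% TCA, then stained with 0.1% SRB and read at 560 nm. The fibroblasts were human foreskin primary cells, and DMSO served as baseline.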

Read-out in test [3]: TIMP metallopeptidase inhibitor 1 (TIMP1), TIMP1 (gene 7076)
Kind of test: BSK_hDFCGF_TIMP1: BioMAP Diversity Plus: hDFCGF Assay for TIMP metallopeptidase inhibitor 1 (TIMP1) Biomarker Activity (AID 2283062). The note with it: primary human foreskin fibroblasts; actives raise or lower the signal. Put shortly: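 Fibroblasts from human foreskin are treated with test chemical and harvested at 24 h. TIMP-1 is quantified by ELISA, and gain or loss of signal is scored against DMSO.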

Read-out in test [4]: Monokine induced gamma interferon (MIG), CXCL9 (gene 4283)
Put plainly: BSK_hDFCGF_MIG: BioMAP Diversity Plus: hDFCGF Assay for Monokine induced gamma interferon (MIG) Biomarker Activity (AID 2283063). The note with it: primary human foreskin fibroblasts; actives raise or lower the signal. Put shortly:
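MIG signal, determined by ELISA, reflects 24 h chemical exposure of human skin primary fibroblasts. DMSO serves as negative control and baseline.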

Read-out in test [5]: Matrix Metallopeptidase 1 (MMP1), MMP1 (gene 4312)
Put plainly: BSK_hDFCGF_MMP1: BioMAP Diversity Plus: hDFCGF Assay for Matrix Metallopeptidase 1 (MMP1) Biomarker Activity (AID 2283064). The settings on record: primary human foreskin fibroblasts; actives raise or lower the signal. Put shortly:
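hDFCGF primary fibroblasts (human foreskin); chemical added; 24 h; MMP1 by ELISA; bidirectional fit vs DMSO.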

Read-out in test [6]: Vascular cell adhesion molecule 1 (VCAM1), VCAM1 (gene 7412)
Put plainly: BSK_hDFCGF_VCAM1: BioMAP Diversity Plus: hDFCGF Assay for Vascular cell adhesion molecule 1 (VCAM1) Biomarker Activity (AID 2283065).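 On AC50: VCAM-1 protein level quantified by ELISA after 24 h chemical exposure.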 The settings on record: primary human foreskin fibroblasts; actives raise or lower the signal. An outline of the steps:
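Cells are dosed, cultured for 24 h, then VCAM-1 is quantified by ELISA; signal increases and decreases are both fitted relative to DMSO.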

Read-out in test [7]: Plasminogen activator inhibitor-1 (PAI1), SERPINE1 (gene 5054)
Put plainly: BSK_hDFCGF_PAI1: BioMAP Diversity Plus: hDFCGF Assay for Plasminogen activator inhibitor-1 (PAI1) Biomarker Activity (AID 2283066). The note with it: primary human foreskin fibroblasts; actives raise or lower the signal. An outline of the steps: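 PAI-1 levels, determined by ELISA, served as the endpoint in human foreskin fibroblast cultures exposed to compound for 24 h, with DMSO as baseline.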

Read-out in test [8]: Interferon-gamma inducible Protein 10 (IP10), CXCL10 (gene 3627)
Put plainly: BSK_KF3CT_IP10: BioMAP Diversity Plus: KF3CT Assay for Interferon-gamma inducible Protein 10 (IP10) Biomarker Activity (AID 2283068). The note with it: primary human keratinocytes with fibroblasts; actives raise or lower the signal. Put shortly: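 KF3CT co-culture (keratinocytes + foreskin fibroblasts), 24 h compound, IP-10 by ELISA; bidirectional fit vs DMSO baseline.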

A short description of test [9]: BSK_KF3CT_SRB: Viability Assessment in the BioMAP Diversity Plus: KF3CT Assay (AID 2283069).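 Further: total protein by sulforhodamine B staining as a cytotoxicity measure; read 24 h after compound addition; fitted for both signal gain and loss against DMSO baseline.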 The note with it: primary human keratinocytes with fibroblasts. An outline of the steps:
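Keratinocytes co-cultured with foreskin fibroblasts (human primary); chemical added, 24 h; fix 10% TCA, stain 0.1% SRB, A560. Bidirectional fit vs DMSO.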

The term AC50 denotes the concentration at which the activity in the assay is half-maximal. Regarding `CCNc1nc(Cl)nc(NC(C)C)n1`, the outcome in [1], in [2], in test [3], in test [4], in test [5] and in test [6] was inactive. Moreover, the outcome in test [7] and in test [9] was inactive. Also, in test [8], the concentration at half-maximal activity (AC50) was 0.148 µM (active).

For `N#CC(CCc1ccc(Cl)cc1)(Cn1cncn1)c1ccccc1` (stereo unspecified), the result in test [1], in [2], in test [3], in test [4], in test [5] and in [6] was inactive. For the same compound, the outcome in test [7], in test [8] and in [9] was inactive.

On to `COC(=O)C=C(C)OP(=O)(OC)OC`, for which the AC50 in test [1] is 0.157 µM (active); in test [3] it was 0.273 µM (active). In addition, the result in test [2], in test [4], in test [5], in [6], in [7] and in [8] was inactive. Also, the result in [9] was inactive.

On to `CS/C(C)=N/OC(=O)N(C)SN(C)C(=O)O/N=C(\C)SC`, for which the outcome in [1], in [3], in test [5] and in [6] was inactive. In addition, the AC50 in test [2] is 11.7 µM (active); in test [4] it was 11 µM (active); in test [7] it was 12 µM (active); in [8] it was 12.4 µM (active); in test [9] it was 12.5 µM (active).

As to `Cc1ccc(-c2c(Cl)nc(C#N)n2S(=O)(=O)N(C)C)cc1`, the AC50 is 14.3 µM (active) in test [1]; 14.5 µM (active) in [2]; 18.3 µM (active) in [3]; 4.39 µM (active) in [6]; 11.3 µM (active) in test [9]. In addition, the outcome in test [4], in [5], in test [7] and in test [8] was inactive.

Consider `N#Cc1nn(-c2c(Cl)cc(C(F)(F)F)cc2Cl)c(N)c1S(=O)C(F)(F)F` (stereo unspecified), for which the result in test [1], in test [2], in test [3], in [4], in test [5] and in test [6] was inactive. The result in [7] and in test [9] was inactive. The AC50 in test [8] is 29.1 µM (active).

Consider `C=CC1(C)OC(=O)N(c2cc(Cl)cc(Cl)c2)C1=O` (stereo unspecified), for which the result in test [1], in test [2], in test [3], in test [4], in [5] and in [6] was inactive. Besides, the outcome in test [7], in test [8] and in [9] was inactive.

Turning to `Cc1cc(Cl)ccc1OCC(=O)O`, the outcome in test [1], in test [2], in test [3], in test [4], in test [5] and in test [6] was inactive. Moreover, the outcome in test [7], in test [8] and in test [9] was inactive.

Turning to `CC(Oc1ccc(Cl)cc1Cl)C(=O)O` (stereo unspecified), the result in [1], in test [2], in [3], in test [4], in [5] and in test [6] was inactive. Moreover, the result in test [7], in [8] and in test [9] was inactive.

Turning to `C=CCC1=C(C)[C@@H](OC(=O)[C@@H]2[C@@H](C=C(C)C)C2(C)C)CC1=O`, the AC50 in test [1] is 32.2 µM (active); in test [2], 34.9 µM (active); in test [3], 32.1 µM (active); in [4], 31.6 µM (active); in test [5], 31 µM (active); in test [6], 29.6 µM (active). Besides, the figures for the AC50 in test [7] and in [9] were 36.6 µM (active) and 20 µM (active), respectively. Also, in [8], the result was inactive.

As for `CC1=C(C(=O)Nc2ccccc2)SCCO1`, the outcome in test [1], in test [2], in test [3], in [4], in test [5] and in test [6] was inactive. Moreover, the outcome in [7], in test [8] and in test [9] was inactive.

`COC(=O)N(OC)c1ccccc1COc1ccn(-c2ccc(Cl)cc2)n1`: the AC50 in test [1] is 20 µM (active); in [2] it was 13.4 µM (active); in [5] it was 4.62 µM (active); in test [7], 2.46 µM (active); in [8], 6.72 µM (active). Further, the result in [3], in test [4], in test [6] and in [9] was inactive.

Take `CC1COC(Cn2cncn2)(c2ccc(Oc3ccc(Cl)cc3)cc2Cl)O1` (stereo unspecified): the AC50 is 32.2 µM (active) in test [1]; 32.5 µM (active) in test [2]; 30.4 µM (active) in [3]; 31.1 µM (active) in test [4]; 33.8 µM (active) in test [5]; 30.8 µM (active) in test [6]. Also, the AC50 in [7] is 32.1 µM (active); in test [8], 34.7 µM (active); in [9], 33.7 µM (active).

For the compound `Fc1ccc(Oc2ccnc3cc(Cl)cc(Cl)c23)cc1`, the AC50 was 16.4 µM (active) in test [1]; 15.3 µM (active) in test [2]; 26.6 µM (active) in test [4]; 35.3 µM (active) in [5]; 13.2 µM (active) in test [6]; 18 µM (active) in [7]. The AC50 in test [8] is 17.9 µM (active). Moreover, the outcome in test [3] and in [9] was inactive.
